Results published in PubChem BioAssay (EPA / NIEHS).
Records with an inconclusive call do not appear. Active and inactive are the calls of the source. Rule for the calls, unless noted: active = hit-call score of the fitted dose curve at least 0.9, where 1 is the maximum; inactive = score below 0.9.

Assays:
[1] = ATG_NFI_CIS: Attagene CIS-FACTORIAL HepG2 Assay for human Nuclear Factor I (NFI) (AID 2282989); settings: HepG2 cis-regulatory reporter, NFI response element transcription; actives raise or lower the signal
In short: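 HepG2 cells transiently transfected with cis-element-driven multiplexed reporter transcription units, dosed for 24 h. Reporter mRNA quantified by RT-PCR, fluorescent labelling, HpaI digestion and capillary electrophoresis; bidirectional fit versus DMSO baseline.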

[2] = biological target: Myc proto-oncogene protein (Homo sapiens) (UniProt P01106); assay: ATG_Myc_CIS: Attagene CIS-FACTORIAL HepG2 Assay for human Myelocytomatosis (Myc) Proto-Oncogene Transcription Factor (AID 2282990); settings: HepG2, Attagene cis-reporter transcription factor activity; actives raise or lower the signal
In short: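 Multiplexed cis-reporter transcription in HepG2 cells after 24 h chemical treatment. Reporter mRNA measured by RT-PCR and capillary electrophoresis fluorescence; activity fitted bidirectionally against DMSO control.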

[3] = ATG_NF_kB_CIS: Attagene CIS-FACTORIAL HepG2 Assay for human Nuclear Factor Kappa B (NF-kB) (AID 2282991); settings: HepG2 Attagene cis-factorial NF-kB reporter mRNA; actives raise or lower the signal
In short: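 After 24 h compound incubation, transfected HepG2 cells yield total RNA; reporter cDNA is PCR-amplified, end-labelled with 6-FAM, HpaI-digested and analysed on a genetic analyser. Endogenous factor activity, DMSO-referenced bidirectional fit.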

[4] = ATG_NRF2_ARE_CIS: Attagene CIS-FACTORIAL HepG2 Assay for human Nuclear Factor Erythroid 2 Related Factor 2 (NFR2) response to Antioxidant Response Elements (ARE) (AID 2282992); settings: HepG2 Attagene ARE/NRF2 reporter, transcription factor activity; actives raise or lower the signal
In short: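 Endogenous transcription factor activity read out as reporter transcript levels (RT-PCR plus capillary electrophoresis, fluorescence) in transiently transfected HepG2 cells. Measured at 24 h after dosing; gain or loss of signal fitted versus DMSO.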

[5] = ATG_Oct_MLP_CIS: Attagene CIS-FACTORIAL HepG2 Assay for human Octamer-Binding Transcription Factor (Oct) (AID 2282993); settings: HepG2 Attagene cis-factorial Oct reporter, mRNA; actives raise or lower the signal
In short: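 HepG2 cells transiently transfected with cis-promoter-driven multiplexed reporter transcription units, dosed for 24 h. Reporter mRNA quantified by RT-PCR, fluorescent labelling, HpaI digestion and capillary electrophoresis; bidirectional fits versus DMSO baseline.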

[6] = biological target: Peroxisome proliferator-activated receptor gamma (Homo sapiens) (UniProt P37231); assay: ATG_PPARg_TRANS: Attagene TRANS-FACTORIAL HepG2 Assay for human Peroxisome Proliferator-activated Receptor-gamma (PPARg) (AID 2283007; active = hit-call score of the fitted dose curve at least 0.9, where 1 is the maximum)
In short: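 Liver-derived HepG2 cells expressing an exogenous NR-Gal4 chimera alongside GAL4-UAS reporter genes; 24 h exposure. Fluorescence of reporter RT-PCR products, separated by capillary electrophoresis, gives mRNA induction relative to DMSO.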

[7] = biological target: Cellular tumor antigen p53 (Homo sapiens) (UniProt P04637); assay: ATG_p53_CIS: Attagene CIS-FACTORIAL HepG2 Assay for human p53 Transcription Factor (AID 2282994); settings: HepG2 p53 cis-element reporter, Attagene mRNA; actives raise or lower the signal
In short: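 Endogenous p53 activity read in transiently transfected HepG2 from a cis-element-driven reporter transcript after 24 h exposure. RNA reverse-transcribed, PCR-amplified, fluorescently labelled and sized by capillary electrophoresis; gain or loss fitted against DMSO baseline.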

[8] = biological target: human Peroxisome Proliferator-activated Receptor alpha (PPARa), PPARA (gene 5465) (UniProt Q07869); assay: ATG_PPARa_TRANS: Attagene TRANS-FACTORIAL HepG2 Assay for human Peroxisome Proliferator-activated Receptor alpha (PPARa) (AID 2283001; active = hit-call score of the fitted dose curve at least 0.9, where 1 is the maximum)
In short: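 Exposure: 24 h, transiently transfected HepG2 cells. Endpoint: GAL4-UAS reporter mRNA, RT-PCR with capillary electrophoresis fluorescence. Baseline: DMSO; increases fitted.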

[9] = biological target: human Peroxisome Proliferator-activated Receptor delta (PPARd), PPARD (gene 5467) (UniProt Q03181); assay: ATG_PPARd_TRANS: Attagene TRANS-FACTORIAL HepG2 Assay for human Peroxisome Proliferator-activated Receptor delta (PPARd) (AID 2283002; active = hit-call score of the fitted dose curve at least 0.9, where 1 is the maximum)
In short: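 Multiplexed trans-activation format: HepG2 liver cells expressing exogenous NR-Gal4 chimeras and GAL4-UAS reporters were exposed for 24 h. Reporter mRNA was detected by RT-PCR with capillary electrophoresis fluorescence; activity fitted as gain of signal relative to DMSO.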

[10] = biological target: Nuclear receptor subfamily 1 group I member 2 (Homo sapiens) (UniProt O75469); assay: ATG_PXR_TRANS: Attagene TRANS-FACTORIAL HepG2 Assay for human Pregnane X Receptor (PXR) (AID 2283008; active = hit-call score of the fitted dose curve at least 0.9, where 1 is the maximum)
In short: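 Transactivation by exogenous PXR–GAL4 fusion measured as reporter transcript induction after 24 h compound treatment of transfected human HepG2 cells. Read-out via RT-PCR and capillary electrophoresis of labelled fragments, fitted upward relative to DMSO.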

[11] = biological target: human RAR-related Orphan Receptor beta (RORb), RORB (gene 6096) (UniProt Q92753); assay: ATG_RORb_TRANS: Attagene TRANS-FACTORIAL HepG2 Assay for human RAR-related Orphan Receptor beta (RORb) (AID 2283010; active = hit-call score of the fitted dose curve at least 0.9, where 1 is the maximum)
In short: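 Multiplexed transcription-factor reporter assay: HepG2 cells transiently carrying NR-Gal4/GAL4-UAS constructs, 24 h treatment, mRNA quantified by RT-PCR plus capillary electrophoresis fluorescence; activity scored as induction over DMSO.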

[12] = biological target: human Retinoic Acid Receptor beta (RARb), RARB (gene 5915) (UniProt P10826); assay: ATG_RARb_TRANS: Attagene TRANS-FACTORIAL HepG2 Assay for human Retinoic Acid Receptor beta (AID 2283004; active = hit-call score of the fitted dose curve at least 0.9, where 1 is the maximum)
In short: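 Induction of reporter mRNA from a chimeric RARb-Gal4 construct was measured by RT-PCR, FAM labelling, HpaI digestion and capillary electrophoresis. Measurements followed 24 h compound treatment of transiently transfected human HepG2 liver cells, with DMSO as baseline.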

[13] = biological target: Retinoic acid receptor alpha (Homo sapiens) (UniProt P10276); assay: ATG_RARa_TRANS: Attagene TRANS-FACTORIAL HepG2 Assay for human Retinoic Acid Receptor alpha (RARa) (AID 2283005; active = hit-call score of the fitted dose curve at least 0.9, where 1 is the maximum)
In short: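 HepG2 cells transiently transfected with multiple reporter units expressing chimeric RARα-GAL4 fusion, with GAL4-UAS-driven reporters. After 24 h compound exposure, reporter mRNA induction quantified by RT-PCR and capillary electrophoresis with fluorescent labeling; gain-of-signal fitted relative to DMSO control.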

[14] = biological target: human Retinoic Acid Receptor gamma (RARg), RARG (gene 5916) (UniProt P13631); assay: ATG_RARg_TRANS: Attagene TRANS-FACTORIAL HepG2 Assay for human Retinoic Acid Receptor gamma (RARg) (AID 2283009; active = hit-call score of the fitted dose curve at least 0.9, where 1 is the maximum)
In short: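 Gain-of-signal relative to DMSO is reported from fluorescent capillary electrophoresis of RT-PCR reporter products. These came from HepG2 cells expressing transfected RARg-GAL4 chimeras with UAS reporters, harvested 24 h after dosing.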

Measured: AC50

Sequence of Nuclear receptor subfamily 1 group I member 2 (Homo sapiens) (O75469 whole entry, looked up, the tested form may be a part): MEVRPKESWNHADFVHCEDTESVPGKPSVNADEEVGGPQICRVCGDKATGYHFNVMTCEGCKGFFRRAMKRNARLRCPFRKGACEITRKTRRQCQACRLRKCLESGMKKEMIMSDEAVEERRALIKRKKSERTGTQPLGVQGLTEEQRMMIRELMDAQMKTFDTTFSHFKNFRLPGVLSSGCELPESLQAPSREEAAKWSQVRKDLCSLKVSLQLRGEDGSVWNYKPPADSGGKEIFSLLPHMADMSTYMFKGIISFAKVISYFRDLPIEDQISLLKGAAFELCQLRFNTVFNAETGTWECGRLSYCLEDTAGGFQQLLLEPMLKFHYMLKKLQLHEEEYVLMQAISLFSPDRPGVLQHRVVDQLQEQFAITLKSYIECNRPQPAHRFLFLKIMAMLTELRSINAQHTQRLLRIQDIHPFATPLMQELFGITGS
Sequence of Myc proto-oncogene protein (Homo sapiens) (P01106 whole entry, looked up): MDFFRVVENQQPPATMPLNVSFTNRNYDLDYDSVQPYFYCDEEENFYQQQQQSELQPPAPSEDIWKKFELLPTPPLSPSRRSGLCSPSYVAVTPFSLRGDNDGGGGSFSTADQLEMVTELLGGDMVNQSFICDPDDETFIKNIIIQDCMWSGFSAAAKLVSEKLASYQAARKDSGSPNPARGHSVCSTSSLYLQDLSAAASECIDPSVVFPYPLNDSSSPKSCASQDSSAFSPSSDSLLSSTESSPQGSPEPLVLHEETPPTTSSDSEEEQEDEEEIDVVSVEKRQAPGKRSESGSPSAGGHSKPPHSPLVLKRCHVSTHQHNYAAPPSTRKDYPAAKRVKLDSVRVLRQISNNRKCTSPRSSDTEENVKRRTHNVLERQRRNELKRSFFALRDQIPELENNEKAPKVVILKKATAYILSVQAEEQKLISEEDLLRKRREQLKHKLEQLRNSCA
Sequence of Cellular tumor antigen p53 (Homo sapiens) (P04637 whole entry, looked up): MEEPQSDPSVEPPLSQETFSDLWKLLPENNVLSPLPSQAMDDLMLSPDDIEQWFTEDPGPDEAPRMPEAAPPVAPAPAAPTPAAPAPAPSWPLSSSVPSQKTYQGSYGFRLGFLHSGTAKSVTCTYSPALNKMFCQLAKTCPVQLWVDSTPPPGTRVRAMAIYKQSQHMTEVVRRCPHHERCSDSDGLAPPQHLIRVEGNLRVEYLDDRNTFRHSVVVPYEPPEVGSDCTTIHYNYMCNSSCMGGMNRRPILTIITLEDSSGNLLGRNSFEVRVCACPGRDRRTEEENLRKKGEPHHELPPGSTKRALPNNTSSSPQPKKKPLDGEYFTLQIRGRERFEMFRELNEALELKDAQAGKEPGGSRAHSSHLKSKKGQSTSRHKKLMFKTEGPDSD
Sequence of human Peroxisome Proliferator-activated Receptor alpha (PPARa), PPARA (gene 5465) (Q07869 whole entry, looked up, the tested form may be a part): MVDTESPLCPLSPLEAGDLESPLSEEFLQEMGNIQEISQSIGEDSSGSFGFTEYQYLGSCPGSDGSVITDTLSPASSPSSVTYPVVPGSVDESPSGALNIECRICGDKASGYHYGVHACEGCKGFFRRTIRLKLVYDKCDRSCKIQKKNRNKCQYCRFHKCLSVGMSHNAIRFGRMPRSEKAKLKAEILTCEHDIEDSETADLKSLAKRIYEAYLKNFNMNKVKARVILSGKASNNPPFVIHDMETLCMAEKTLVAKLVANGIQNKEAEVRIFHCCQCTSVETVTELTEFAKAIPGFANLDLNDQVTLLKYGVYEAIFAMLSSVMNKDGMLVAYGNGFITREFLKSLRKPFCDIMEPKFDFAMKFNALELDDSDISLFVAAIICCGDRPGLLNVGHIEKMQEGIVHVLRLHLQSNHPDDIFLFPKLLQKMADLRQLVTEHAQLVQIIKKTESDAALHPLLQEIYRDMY
Sequence of Peroxisome proliferator-activated receptor gamma (Homo sapiens) (P37231 whole entry, looked up, the tested form may be a part): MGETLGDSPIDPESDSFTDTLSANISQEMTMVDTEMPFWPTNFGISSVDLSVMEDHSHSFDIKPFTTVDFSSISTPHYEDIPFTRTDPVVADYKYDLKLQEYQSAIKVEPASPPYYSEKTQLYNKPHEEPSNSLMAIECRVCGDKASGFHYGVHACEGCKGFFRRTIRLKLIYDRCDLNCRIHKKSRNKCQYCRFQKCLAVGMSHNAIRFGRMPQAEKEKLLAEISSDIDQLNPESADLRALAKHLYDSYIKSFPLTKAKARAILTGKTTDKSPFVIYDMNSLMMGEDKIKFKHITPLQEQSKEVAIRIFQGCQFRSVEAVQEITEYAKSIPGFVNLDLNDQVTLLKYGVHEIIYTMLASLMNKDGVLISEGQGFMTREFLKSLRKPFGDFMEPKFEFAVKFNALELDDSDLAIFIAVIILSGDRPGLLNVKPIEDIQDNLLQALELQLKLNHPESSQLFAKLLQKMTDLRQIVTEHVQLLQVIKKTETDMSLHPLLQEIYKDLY
Sequence of human Peroxisome Proliferator-activated Receptor delta (PPARd), PPARD (gene 5467) (Q03181 whole entry, looked up, the tested form may be a part): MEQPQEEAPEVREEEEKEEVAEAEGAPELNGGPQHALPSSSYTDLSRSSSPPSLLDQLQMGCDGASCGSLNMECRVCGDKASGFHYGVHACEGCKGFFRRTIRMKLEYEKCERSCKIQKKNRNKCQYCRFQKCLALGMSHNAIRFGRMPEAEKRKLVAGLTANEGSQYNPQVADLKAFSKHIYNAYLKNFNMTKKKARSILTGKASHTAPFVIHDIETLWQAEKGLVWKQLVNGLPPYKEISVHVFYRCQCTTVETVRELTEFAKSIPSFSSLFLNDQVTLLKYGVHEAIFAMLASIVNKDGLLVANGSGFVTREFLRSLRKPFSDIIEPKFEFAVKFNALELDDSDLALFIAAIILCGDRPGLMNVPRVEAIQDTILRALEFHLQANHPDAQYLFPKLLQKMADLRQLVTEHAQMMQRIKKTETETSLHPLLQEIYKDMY
Sequence of human Retinoic Acid Receptor gamma (RARg), RARG (gene 5916) (P13631 whole entry, looked up, the tested form may be a part): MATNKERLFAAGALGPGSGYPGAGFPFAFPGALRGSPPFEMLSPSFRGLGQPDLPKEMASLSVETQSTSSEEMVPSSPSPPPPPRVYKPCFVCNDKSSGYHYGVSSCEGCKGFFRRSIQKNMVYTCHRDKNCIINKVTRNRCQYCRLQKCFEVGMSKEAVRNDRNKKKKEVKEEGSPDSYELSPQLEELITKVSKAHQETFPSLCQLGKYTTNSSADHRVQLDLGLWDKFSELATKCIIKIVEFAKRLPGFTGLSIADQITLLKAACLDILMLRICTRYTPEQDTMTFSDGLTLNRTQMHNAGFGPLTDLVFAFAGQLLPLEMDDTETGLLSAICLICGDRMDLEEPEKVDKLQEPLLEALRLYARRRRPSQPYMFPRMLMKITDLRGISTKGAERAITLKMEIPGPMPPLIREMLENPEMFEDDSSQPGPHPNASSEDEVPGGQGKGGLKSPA
Sequence of Retinoic acid receptor alpha (Homo sapiens) (P10276 whole entry, looked up, the tested form may be a part): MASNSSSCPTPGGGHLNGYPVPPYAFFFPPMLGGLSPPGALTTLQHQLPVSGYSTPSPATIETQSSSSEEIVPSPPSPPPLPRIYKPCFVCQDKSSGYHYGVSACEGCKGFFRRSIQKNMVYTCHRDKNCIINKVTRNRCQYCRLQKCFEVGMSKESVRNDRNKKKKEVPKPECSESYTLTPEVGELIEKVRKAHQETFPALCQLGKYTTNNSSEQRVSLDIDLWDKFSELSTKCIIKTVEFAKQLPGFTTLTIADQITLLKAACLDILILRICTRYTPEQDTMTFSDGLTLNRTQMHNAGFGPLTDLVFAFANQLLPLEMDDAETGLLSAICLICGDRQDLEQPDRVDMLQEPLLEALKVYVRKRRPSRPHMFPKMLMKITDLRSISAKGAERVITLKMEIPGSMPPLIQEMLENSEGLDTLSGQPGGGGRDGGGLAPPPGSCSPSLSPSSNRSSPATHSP
Sequence of human RAR-related Orphan Receptor beta (RORb), RORB (gene 6096) (Q92753 whole entry, looked up, the tested form may be a part): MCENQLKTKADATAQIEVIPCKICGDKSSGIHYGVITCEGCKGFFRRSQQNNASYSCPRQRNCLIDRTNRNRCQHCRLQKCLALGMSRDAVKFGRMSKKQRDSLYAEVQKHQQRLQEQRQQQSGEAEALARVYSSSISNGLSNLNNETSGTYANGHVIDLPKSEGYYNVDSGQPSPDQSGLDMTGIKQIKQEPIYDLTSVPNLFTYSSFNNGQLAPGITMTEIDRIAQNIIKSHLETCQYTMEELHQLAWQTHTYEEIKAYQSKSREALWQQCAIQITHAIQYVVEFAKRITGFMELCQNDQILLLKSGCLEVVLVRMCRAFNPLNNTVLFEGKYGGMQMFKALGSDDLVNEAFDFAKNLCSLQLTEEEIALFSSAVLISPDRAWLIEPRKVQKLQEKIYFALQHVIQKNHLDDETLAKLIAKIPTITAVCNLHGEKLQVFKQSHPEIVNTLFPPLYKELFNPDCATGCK
Sequence of human Retinoic Acid Receptor beta (RARb), RARB (gene 5915) (P10826 whole entry, looked up, the tested form may be a part): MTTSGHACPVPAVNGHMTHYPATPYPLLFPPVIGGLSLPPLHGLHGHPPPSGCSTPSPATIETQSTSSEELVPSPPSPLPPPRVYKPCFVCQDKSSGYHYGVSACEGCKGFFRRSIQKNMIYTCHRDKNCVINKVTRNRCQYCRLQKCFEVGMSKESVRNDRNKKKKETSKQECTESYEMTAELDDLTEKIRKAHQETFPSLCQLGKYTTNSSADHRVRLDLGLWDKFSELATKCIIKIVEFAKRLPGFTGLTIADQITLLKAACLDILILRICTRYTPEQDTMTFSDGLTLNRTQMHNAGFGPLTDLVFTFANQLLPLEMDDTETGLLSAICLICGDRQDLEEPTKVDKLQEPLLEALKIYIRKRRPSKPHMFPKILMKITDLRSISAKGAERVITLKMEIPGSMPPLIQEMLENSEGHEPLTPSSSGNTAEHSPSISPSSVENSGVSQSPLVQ

OC[C@H]1O[C@@H]2O[C@H]3[C@H](O)[C@@H](O)[C@@H](O[C@H]4[C@H](O)[C@@H](O)[C@@H](O[C@H]5[C@H](O)[C@@H](O)[C@@H](O[C@H]6[C@H](O)[C@@H](O)[C@@H](O[C@H]7[C@H](O)[C@@H](O)[C@@H](O[C@H]8[C@H](O)[C@@H](O)[C@@H](O[C@H]9[C@H](O)[C@@H](O)[C@@H](O[C@H]1[C@H](O)[C@H]2O)O[C@@H]9CO)O[C@@H]8CO)O[C@@H]7CO)O[C@@H]6CO)O[C@@H]5CO)O[C@@H]4CO)O[C@@H]3CO
inactive: [1] | [2] | [3] | [4] | [5] | [6]

COC(C)(C)CC(C)=O
inactive: [1] | [2] | [4] | [5] | [7] | [8] | [9] | [10]

O=C(O)CCCCCCCCCCCC(=O)O
inactive: [1] | [2] | [4] | [5] | [7] | [8] | [6] | [11]

COC(=O)C=C(C)CCC=C(C)C
active: [4] 36.1 µM | [6] 44.5 µM | [10] 4.9 µM
inactive: [1] | [2] | [5] | [7] | [8] | [9]

CCCC(C)C(O)CC (configuration not stated)
not listed: [3] | [9] | [11]
inactive: all other assays above
